Test results taken from the supplement of paper PMC4466140.

What was measured:
Test in all cases: SPOT peptide array binding signal intensity (averaged, normalized) (arbitrary units (background-subtracted, floor 0; scale differs between SH3 domains)); higher = stronger binding of the SH3 domain to the peptide
AgAbp1 = molecular target: AgAbp1
Summary of the method: (§1)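 GST-fused SH3 domains, from four yeast species, were produced in E. coli BL21(DE3) and captured on glutathione Sepharose. Membranes of cellulose carrying synthetic 15-mer peptides, in which cysteines had been replaced by serines, were exposed to each domain at 10 μg/ml overnight at 4°C in TBS-based blocking buffer. After anti-GST antibody, an HRP anti-mouse secondary and luminol, spots were imaged and quantified using Genespotter. Binding signal is normalized and background-subtracted spot intensity, averaged over replicates, in arbitrary units that differ between domains.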

AgBbc1 = molecular target: AgBbc1
Summary of the method: as §1

AgBem1-D1 = molecular target: AgBem1-D1
Summary of the method: as §1

AgBzz1-D1 = molecular target: AgBzz1-D1
Summary of the method: as §1

AgBzz1-D2 = molecular target: AgBzz1-D2
Summary of the method: as §1

AgCyk3 = molecular target: AgCyk3
Summary of the method: as §1

AgFus1 = molecular target: AgFus1
Summary of the method: as §1

AgHof1 = molecular target: AgHof1
Summary of the method: as §1

AgHse1 = molecular target: AgHse1
Summary of the method: as §1

AgLsb1 = molecular target: AgLsb1
Summary of the method: as §1

AgLsb4 = molecular target: AgLsb4
Summary of the method: as §1

AgMyo5 = molecular target: AgMyo5
Summary of the method: as §1

AgNbp2 = molecular target: AgNbp2
Summary of the method: as §1

AgRvs167 = molecular target: AgRvs167
Summary of the method: as §1

AgSho1 = molecular target: AgSho1
Summary of the method: as §1

AgSla1-D1-D2 = molecular target: AgSla1-D1-D2
Summary of the method: as §1

AgSla1-D3 = molecular target: AgSla1-D3
Summary of the method: as §1

CaAbp1-D1 = molecular target: CaAbp1-D1
Summary of the method: as §1

CaAbp1-D2 = molecular target: CaAbp1-D2
Summary of the method: as §1

CaBbc1 = molecular target: CaBbc1
Summary of the method: as §1

CaBem1-D1 = molecular target: CaBem1-D1
Summary of the method: as §1

CaBzz1-D1 = molecular target: CaBzz1-D1
Summary of the method: as §1

CaBzz1-D2 = molecular target: CaBzz1-D2
Summary of the method: as §1

CaCyk3 = molecular target: CaCyk3
Summary of the method: as §1

CaFus1 = molecular target: CaFus1
Summary of the method: as §1

CaHof1 = molecular target: CaHof1
Summary of the method: as §1

CaHse1 = molecular target: CaHse1
Summary of the method: as §1

CaLsb1 = molecular target: CaLsb1
Summary of the method: as §1

CaLsb4 = molecular target: CaLsb4
Summary of the method: as §1

CaMyo5 = molecular target: CaMyo5
Summary of the method: as §1

CaNbp2 = molecular target: CaNbp2
Summary of the method: as §1

CaRvs167 = molecular target: CaRvs167
Summary of the method: as §1

CaRvs167-3 = molecular target: CaRvs167-3
Summary of the method: as §1

CaSho1 = molecular target: CaSho1
Summary of the method: as §1

CaSla1-D1-D2 = molecular target: CaSla1-D1-D2
Summary of the method: as §1

CaSla1-D3 = molecular target: CaSla1-D3
Summary of the method: as §1

ScAbp1 = molecular target: ScAbp1
Summary of the method: as §1

ScBbc1 = molecular target: ScBbc1
Summary of the method: as §1

ScBem1-D1 = molecular target: ScBem1-D1
Summary of the method: as §1

ScBzz1-D1 = molecular target: ScBzz1-D1
Summary of the method: as §1

ScBzz1-D2 = molecular target: ScBzz1-D2
Summary of the method: as §1

ScCyk3 = molecular target: ScCyk3
Summary of the method: as §1

ScFus1 = molecular target: ScFus1
Summary of the method: as §1

ScHof1 = molecular target: ScHof1
Summary of the method: as §1

ScHse1 = molecular target: ScHse1
Summary of the method: as §1

ScLsb1 = molecular target: ScLsb1
Summary of the method: as §1

ScLsb2 = molecular target: ScLsb2
Summary of the method: as §1

ScLsb3 = molecular target: ScLsb3
Summary of the method: as §1

ScLsb4 = molecular target: ScLsb4
Summary of the method: as §1

ScMyo3 = molecular target: ScMyo3
Summary of the method: as §1

ScMyo5 = molecular target: ScMyo5
Summary of the method: as §1

ScNbp2 = molecular target: ScNbp2
Summary of the method: as §1

ScPex13 = molecular target: ScPex13
Summary of the method: as §1

ScRvs167 = molecular target: ScRvs167
Summary of the method: as §1

ScSho1 = molecular target: ScSho1
Summary of the method: as §1

ScSla1-D1-D2 = molecular target: ScSla1-D1-D2
Summary of the method: as §1

ScSla1-D3 = molecular target: ScSla1-D3
Summary of the method: as §1

SpAbp1-D1 = molecular target: SpAbp1-D1
Summary of the method: as §1

SpBbc1 = molecular target: SpBbc1
Summary of the method: as §1

SpBzz1-D1 = molecular target: SpBzz1-D1
Summary of the method: as §1

SpBzz1-D2 = molecular target: SpBzz1-D2
Summary of the method: as §1

SpCyk3 = molecular target: SpCyk3
Summary of the method: as §1

SpHof1 = molecular target: SpHof1
Summary of the method: as §1

SpHof1-2 = molecular target: SpHof1-2
Summary of the method: as §1

SpHof1-3 = molecular target: SpHof1-3
Summary of the method: as §1

SpHse1 = molecular target: SpHse1
Summary of the method: as §1

SpLsb1 = molecular target: SpLsb1
Summary of the method: as §1

SpLsb4 = molecular target: SpLsb4
Summary of the method: as §1

SpMyo1 = molecular target: SpMyo1
Summary of the method: as §1

SpNbp2 = molecular target: SpNbp2
Summary of the method: as §1

SpPex13 = molecular target: SpPex13
Summary of the method: as §1

SpRvs167 = molecular target: SpRvs167
Summary of the method: as §1

SpSla1-D1-D2 = molecular target: SpSla1-D1-D2
Summary of the method: as §1

SpSla1-D3 = molecular target: SpSla1-D3
Summary of the method: as §1

GKLKHIPRRPYEIER
SPOT peptide array binding signal intensity (AgAbp1): 3.5 | SPOT peptide array binding signal intensity (AgBbc1): 102 | SPOT peptide array binding signal intensity (AgBem1-D1): 14 | SPOT peptide array binding signal intensity (AgBzz1-D1): 11 | SPOT peptide array binding signal intensity (AgBzz1-D2): 10.5 | SPOT peptide array binding signal intensity (AgCyk3): 1.5 | SPOT peptide array binding signal intensity (AgFus1): 10 | SPOT peptide array binding signal intensity (AgHof1): 5.5 | SPOT peptide array binding signal intensity (AgHse1): ≤ 0 | SPOT peptide array binding signal intensity (AgLsb1): 1 | SPOT peptide array binding signal intensity (AgLsb4): 12 | SPOT peptide array binding signal intensity (AgMyo5): 0.25 | SPOT peptide array binding signal intensity (AgNbp2): ≤ 0 | SPOT peptide array binding signal intensity (AgRvs167): 1.83 | SPOT peptide array binding signal intensity (AgSho1): ≤ 0 | SPOT peptide array binding signal intensity (AgSla1-D1-D2): ≤ 0 | SPOT peptide array binding signal intensity (AgSla1-D3): 0.75 | SPOT peptide array binding signal intensity (CaAbp1-D1): 129 | SPOT peptide array binding signal intensity (CaAbp1-D2): 1 | SPOT peptide array binding signal intensity (CaBbc1): 552 | SPOT peptide array binding signal intensity (CaBem1-D1): 5 | SPOT peptide array binding signal intensity (CaBzz1-D1): 116 | SPOT peptide array binding signal intensity (CaBzz1-D2): 67.5 | SPOT peptide array binding signal intensity (CaCyk3): 67.5 | SPOT peptide array binding signal intensity (CaFus1): ≤ 0 | SPOT peptide array binding signal intensity (CaHof1): ≤ 0 | SPOT peptide array binding signal intensity (CaHse1): 1.5 | SPOT peptide array binding signal intensity (CaLsb1): ≤ 0 | SPOT peptide array binding signal intensity (CaLsb4): 40 | SPOT peptide array binding signal intensity (CaMyo5): ≤ 0 | SPOT peptide array binding signal intensity (CaNbp2): ≤ 0 | SPOT peptide array binding signal intensity (CaRvs167): 2.83 | SPOT peptide array binding signal intensity (CaRvs167-3): ≤ 0 | SPOT peptide array binding signal intensity (CaSho1): ≤ 0 | SPOT peptide array binding signal intensity (CaSla1-D1-D2): ≤ 0 | SPOT peptide array binding signal intensity (CaSla1-D3): ≤ 0 | SPOT peptide array binding signal intensity (ScAbp1): 7 | SPOT peptide array binding signal intensity (ScBbc1): 55.2 | SPOT peptide array binding signal intensity (ScBem1-D1): 6 | SPOT peptide array binding signal intensity (ScBzz1-D1): 12 | SPOT peptide array binding signal intensity (ScBzz1-D2): 1 | SPOT peptide array binding signal intensity (ScCyk3): 17.5 | SPOT peptide array binding signal intensity (ScFus1): ≤ 0 | SPOT peptide array binding signal intensity (ScHof1): ≤ 0 | SPOT peptide array binding signal intensity (ScHse1): 150 | SPOT peptide array binding signal intensity (ScLsb1): 12.5 | SPOT peptide array binding signal intensity (ScLsb2): ≤ 0 | SPOT peptide array binding signal intensity (ScLsb3): 122 | SPOT peptide array binding signal intensity (ScLsb4): 5 | SPOT peptide array binding signal intensity (ScMyo3): 1.5 | SPOT peptide array binding signal intensity (ScMyo5): 0.5 | SPOT peptide array binding signal intensity (ScNbp2): 26.5 | SPOT peptide array binding signal intensity (ScPex13): 17.5 | SPOT peptide array binding signal intensity (ScRvs167): 16.7 | SPOT peptide array binding signal intensity (ScSho1): 71.5 | SPOT peptide array binding signal intensity (ScSla1-D1-D2): 12 | SPOT peptide array binding signal intensity (ScSla1-D3): 0.75 | SPOT peptide array binding signal intensity (SpAbp1-D1): 11 | SPOT peptide array binding signal intensity (SpBbc1): 1.75 | SPOT peptide array binding signal intensity (SpBzz1-D1): 240

RAPPPVPKKPSSRIA
SPOT peptide array binding signal intensity (CaNbp2): 1040 | SPOT peptide array binding signal intensity (CaRvs167): 170 | SPOT peptide array binding signal intensity (CaRvs167-3): 1 | SPOT peptide array binding signal intensity (CaSho1): 94 | SPOT peptide array binding signal intensity (CaSla1-D1-D2): 3890 | SPOT peptide array binding signal intensity (CaSla1-D3): 250 | SPOT peptide array binding signal intensity (ScAbp1): 2860 | SPOT peptide array binding signal intensity (ScBbc1): 270 | SPOT peptide array binding signal intensity (ScBem1-D1): 9 | SPOT peptide array binding signal intensity (ScBzz1-D1): 565 | SPOT peptide array binding signal intensity (ScBzz1-D2): 33 | SPOT peptide array binding signal intensity (ScCyk3): 7 | SPOT peptide array binding signal intensity (ScFus1): 1 | SPOT peptide array binding signal intensity (ScHof1): 1.5 | SPOT peptide array binding signal intensity (ScHse1): ≤ 0 | SPOT peptide array binding signal intensity (ScLsb1): 452 | SPOT peptide array binding signal intensity (ScLsb2): 1030 | SPOT peptide array binding signal intensity (ScLsb3): 4390 | SPOT peptide array binding signal intensity (ScLsb4): 52.5 | SPOT peptide array binding signal intensity (ScMyo3): 80.5 | SPOT peptide array binding signal intensity (ScMyo5): 50.2 | SPOT peptide array binding signal intensity (ScNbp2): 5230 | SPOT peptide array binding signal intensity (ScPex13): 869 | SPOT peptide array binding signal intensity (ScRvs167): 1400 | SPOT peptide array binding signal intensity (ScSho1): 2740 | SPOT peptide array binding signal intensity (ScSla1-D1-D2): 2100 | SPOT peptide array binding signal intensity (ScSla1-D3): 331 | SPOT peptide array binding signal intensity (SpAbp1-D1): 2240 | SPOT peptide array binding signal intensity (SpBbc1): 26 | SPOT peptide array binding signal intensity (SpBzz1-D1): 2030 | SPOT peptide array binding signal intensity (SpBzz1-D2): 198 | SPOT peptide array binding signal intensity (SpCyk3): 5 | SPOT peptide array binding signal intensity (SpHof1): 186 | SPOT peptide array binding signal intensity (SpHof1-2): 20.2 | SPOT peptide array binding signal intensity (SpHof1-3): 372 | SPOT peptide array binding signal intensity (SpHse1): 126 | SPOT peptide array binding signal intensity (SpLsb1): 1720 | SPOT peptide array binding signal intensity (SpLsb4): 1110 | SPOT peptide array binding signal intensity (SpMyo1): 151 | SPOT peptide array binding signal intensity (SpNbp2): 48.5 | SPOT peptide array binding signal intensity (SpPex13): ≤ 0 | SPOT peptide array binding signal intensity (SpRvs167): 1860 | SPOT peptide array binding signal intensity (SpSla1-D1-D2): 576 | SPOT peptide array binding signal intensity (SpSla1-D3): ≤ 0
